Laboratory results: PubChem BioAssay AID1159607 (Small Molecule Screening Facility, UW Madison, 2016)
Among all 70,000 compounds or so, about 400 (0.57%) were called active. No stated cut-off is given here; in the data, active means FP signal below about 40; inactive means the rest. The entries come from a sample that favours actives as a whole.

test system: RMI core complex (RMI1/RMI2) binding to FANCM MM2 peptide, human; experiment: disruptors of RMI1/RMI2 association with MM2 peptide – biochemical, fluorescence polarization, human, primary screen (AID 1159607); details: RMI core complex with F-MM2 peptide, at 33 µM, active compounds read low

FP signal (polarization), inactive:
Nc1cc(=O)[nH]c(SCC(=O)Nc2ccc(S(N)(=O)=O)cc2)n1 61
O=C(COc1ccc(Cl)cc1)Nc1ccc2c(c1)C(=O)NCCO2 60
Cn1nccc1-c1nnc(NC(=O)c2c(F)cccc2Cl)o1 75
O=C(C1=C(O)C(=O)N(CCCN2CCOCC2)C1c1ccco1)c1cccs1 (stereo not drawn) 57
O=C(Cn1cnc(-c2ccc(F)cc2)cc1=O)N1CCN(c2cccc(Cl)c2)CC1 70
CCOC(=O)c1sc(NC(=O)c2ccc(-c3ccccc3)cc2)nc1-c1ccccc1 57
COc1cn(CC(=O)Nc2cccc(F)c2)c(CN2CCN(c3ccccc3)CC2)cc1=O 54
CC1CCc2c(sc(NC(=O)c3cccc([N+](=O)[O-])c3)c2C#N)C1 (stereo not drawn) 48
CCN1C(=O)Cc2cc(NC(=O)c3ccc(F)c(F)c3)ccc21 68
Cc1ccc2nc(N(CCN(C)C)C(=O)c3ccc(S(=O)(=O)N4CCCCCC4)cc3)sc2c1 90
CN(C)C(C#N)c1cccc(Cl)c1Cl (stereo not drawn) 69
C=CCn1c(SCC(=O)c2ccc3c(c2)OCO3)nc2scc(-c3ccco3)c2c1=O 120
COc1ccc(-c2nnc(NC(=O)CSc3ccc(Cl)cc3)s2)cc1 67
NC(=O)c1cnn(-c2ccccc2)c1N 55
CC(C)Oc1ccc(C(=O)NCC(c2ccsc2)N2CCCCCC2)cc1 (stereo not drawn) 75
CCOC(=O)Cn1c(=NC(=O)c2ccnn2C)sc2cc(C(C)C)ccc21 69
Cc1cc(-c2nnc(NC(=O)CCCS(=O)(=O)c3ccc(F)cc3)o2)nn1C 61
CCOc1ccc(S(=O)(=O)Nc2ccc3c(c2)CN(C(=O)C2CC2)CC3)cc1F 66
Cc1ccc(S(=O)(=O)NCCCCCC(=O)Nc2ccncc2)cc1 56
COc1ccc(Cl)c2sc(NC(=O)C3CCCN(S(C)(=O)=O)C3)nc12 (stereo not drawn) 63
O=C(Nc1ccc([N+](=O)[O-])cc1)Nc1nc(-c2nc3ccccc3s2)cs1 65
Cc1cccn2c(=O)c(/C=C3\SC(=S)N(C)C3=O)c(NCc3ccc4c(c3)OCO4)nc12 42
O=C1NC(=O)c2cc(S(=O)(=O)N(CCO)CCO)cc3cccc1c23 56
O=C(CN1C(=O)c2ccccc2C1=O)Nc1nnc(-c2ccco2)o1 63
CCSc1cccc(C(=O)Nc2ccc3nc(C)sc3c2)c1 80
CCCC(=O)Oc1c(Cl)cc(N(C(=O)CCC)S(=O)(=O)c2ccc(C)cc2)cc1Cl 50
O=C(CC1CCCCN1S(=O)(=O)c1ccc(F)cc1)NCc1ccc2c(c1)OCO2 (stereo not drawn) 68
CCOC(=O)N1CCc2c(sc(NC(=O)c3ccccc3I)c2C#N)C1 63
O=C(CSc1nnc(CNC(=O)c2ccc(F)cc2)o1)Nc1ccc2c(c1)OCO2 57
COCC(=O)Nc1ccc2c(c1)C(=O)N(C)c1cc(C)ccc1O2 69
O=C(Cn1cc(-c2nnc(-c3ccccc3)o2)c2ccccc21)N1CCCC1 130
O=C(Nc1cc(F)ccc1F)N1CCN(c2ccc(-c3ccc4c(c3)OCO4)nn2)CC1 123
Cn1c(SCC(=O)NCc2ccc(F)cc2)nc2cc(-c3ccccc3)sc2c1=O 104
O=C(CSc1nnc(NC(=O)c2c(F)cccc2Cl)s1)Nc1ccc(Br)cc1 61
COc1ccc(CCNC(=O)c2cccc(NS(=O)(=O)c3cccc(F)c3)c2)cc1OC 72
O=C(NCC1CCN(Cc2cccs2)CC1)c1ccco1 72
COc1cn(CC(=O)Nc2ccc(C)cc2C)c(CSc2nnnn2C)cc1=O 52
Cc1nc2sc(C)c(C)n2c(=O)c1NC(=O)c1c(F)cccc1Cl 66
CCn1cc(NC(=O)N2CCc3ccccc32)c2ccccc21 53
O=C(CSc1nc2ccc(Br)cc2c2nc3ccccc3n12)NCC1CCCO1 (stereo not drawn) 57
COc1ccc(-c2cc(C(F)(F)F)n3nc(C(=O)Nc4cc5c(cc4[N+](=O)[O-])OCCO5)cc3n2)cc1 37
CC1CCCCC1NC(=O)C(=O)c1cn(CC(=O)N2CCCCC2)c2ccccc12 (stereo not drawn) 56
COCCN1C(=O)C2N=NN(c3ccccc3)C2C1=O (stereo not drawn) 66
COc1ccc(C)c2sc(N(Cc3cccnc3)C(=O)/C=C/c3ccccc3)nc12 55
Cc1nnc(SCc2ccccc2[N+](=O)[O-])s1 61
C=CCc1cccc2cc(C(=O)Nc3cc(OC)c(Cl)cc3OC)c(=O)oc12 60
CCn1nc(C(=O)Nc2cc(C)nn2-c2nc3ccc(OC)cc3s2)cc1C 71
O=C(O)CCNC(=S)Nc1ccc(F)c(Cl)c1 54
COC(=O)c1cccn1-c1ccc(F)cc1 56
O=C(/C=C/c1cccs1)Nc1nnc(-c2cc3ccccc3o2)o1 56
COC1C=CC23c4cc5c(cc4CN(CC2O)[C@@H]3C1)OCO5 (stereo partly drawn) 63
Nc1c(C(=O)c2cccc(Br)c2)sc2nc3c(c(-c4cccs4)c12)CCCC3 -15
O=S(=O)(c1cccnc1)N1CCN(c2ccc(-c3cccs3)nn2)CC1 69

FP signal (polarization), active:
Cc1ccc2c(c1)nnc1nnc(SCC(=O)O)n12 2
N#CC(C#N)=C1SCN(c2cccc(Cl)c2)CS1 -20
COC(=O)c1c(N2C(=O)C3ON(c4ccc(Cl)cc4)C(c4ccco4)C3C2=O)sc(C)c1C (stereo not drawn) 25
Cc1ccc(C(C)C)c(OCCCn2c3ccccc3c3nc4ccccc4nc32)c1 27
COc1ccc(-c2cc(-c3cccs3)nc3sc(C(N)=O)c(N)c23)cc1 33
